# Screen size: about 360,000 compounds; about 340 (0.094%) were called active. The sample holds actives, similar compounds and a random draw of the others, so the mix is not that of the screen. Values without a mark were called inactive. Cut-off read from the data, not from the text of the source: active = inhibition above about 40%; inconclusive = no clear call, values can overlap the other calls; inactive = below that.
# System: 7,8-diaminopelargonic acid synthase BioA (Mycobacterium tuberculosis)
# Test: M. tuberculosis BioA enzyme inhibitors, primary screen, biochemical, plate reader, single point, HTS (AID 602481)
# Settings: purified M. tuberculosis BioA enzyme, at 9.99 µM, active compounds read high
row,SMILES,inhibition
1,Cc1c(OC(C)C(=O)NCC2CCC(C(=O)O)CC2)ccc2c1oc(=O)c1ccccc12 (stereo unspecified),43.7% (active)
2,COc1cccc(S(=O)(=O)N[C@H]2C=C[C@H](CC(=O)NCc3ccc(Cl)cc3)O[C@@H]2CO)c1,-1.44%
3,CO[C@@H](CN(C)S(=O)(=O)c1ccccc1)[C@@H](C)CN(Cc1ccccc1Cl)[C@H](C)CO,-0.143%
4,CCC(=O)N1[C@H](CO)[C@@H]2c3ccccc3N(S(=O)(=O)c3ccccc3C)C[C@@H]21,-6.45%
5,CCC(=O)Nc1ccc2c(c1)C(=O)N(C)C[C@H](OC)[C@H](C)CN(C(=O)C1CCC1)[C@@H](C)CO2,1.3%
6,C[C@@H]1CCCCO[C@@H](CN(C)C(=O)Nc2ccc3c(c2)OCO3)[C@H](C)CN([C@H](C)CO)C(=O)c2cc(NC(=O)CCCN(C)C)ccc2O1,1.19%
7,CCOC(=O)N1CCN(Cc2nc3c(c(=O)n(C)c(=O)n3C)n2Cc2ccccc2)CC1,4.21%
8,COc1ccc(NC(=O)N(C)C[C@H]2OCCCC[C@@H](C)Oc3ccc(NC(=O)Nc4ccc5c(c4)OCO5)cc3C(=O)N([C@H](C)CO)C[C@@H]2C)cc1,-1.28%
9,CO[C@H](CN(C)S(=O)(=O)c1ccc(Cl)cc1)[C@@H](C)CN(Cc1ccccc1Cl)[C@H](C)CO,-0.783%
10,CC(C)n1cnc2c(NCc3ccccc3)cc(OCC3CCN(C)CC3)cc21,5.28%
11,O=c1oc2c(CN3CCCCC3)c(O)ccc2c2c1CCCCC2,16.6%
12,Cc1ccc(S(=O)(=O)N[C@H]2C=C[C@@H](CC(=O)NCCc3ccncc3)O[C@@H]2CO)cc1,2.21%
13,COc1ccc(S(=O)(=O)N2C[C@@H](O)COC[C@H]3O[C@@H](CC(=O)NCCN4CCCCC4)CC[C@@H]32)cc1,-1.77%
14,CCn1c(SCc2cccc(C(=O)O)c2)nnc1-c1ccc(Cl)cc1,1.6%
15,CC(=O)N(C)C[C@@H]1Oc2ncc(C#Cc3ccccn3)cc2C(=O)N([C@@H](C)CO)C[C@@H]1C,-5.71%
16,CN(C)CC(=O)N1[C@H](C(=O)NC2CCC2)[C@@H](CO)[C@@H]2Cn3c(ccc(-c4ccc(F)cc4)c3=O)[C@@H]21,-3.07%
17,CN1c2ccc(C3=CCCCC3)cc2[C@@H]2[C@@H](CCN2S(=O)(=O)c2ccccc2F)[C@H]1CO,-2.02%
18,CN1c2ccc(-c3ccccc3F)cc2[C@H]2[C@H](CCN2C(=O)Cc2ccccn2)[C@H]1CO,6.26%
19,CCC(=O)N1C[C@@H](C)[C@@H](OC)CN(C)C(=O)c2ccc(NC(=O)C3CCCCC3)cc2OC[C@H]1C,-0.504%
20,C[C@@H]1CN([C@@H](C)CO)C(=O)Cc2cc(NC(=O)CCCCCC(=O)Nc3ccccc3N)ccc2O[C@H]1CN(C)Cc1ccc(Cl)c(Cl)c1,-3.74%
21,COCC#Cc1cnc2c(c1)C(=O)N([C@H](C)CO)C[C@H](C)[C@H](CN(C)Cc1ccc(-c3ccccc3)cc1)O2,-2.84%
22,COc1ccc(NC(=O)Nc2cccc3c2O[C@H](CN(C)S(=O)(=O)c2cn(C)cn2)[C@H](C)CN([C@@H](C)CO)C3=O)cc1,1.78%
23,COCC(=O)Nc1ccc2c(c1)OC[C@@H](C)N(Cc1ccccn1)C[C@H](C)[C@@H](OC)CN(C)C2=O,-0.629%
24,CC1(C)CC(=O)C=C(c2ccc3ncccc3c2)C1,64.2% (active)
25,O=C(c1ccncc1)N1CC[C@@H]2[C@H]1c1cc(Br)ccc1N[C@@H]2CO,104% (active)
26,CNC(=O)C[C@H]1CC[C@@H]2[C@H](COc3ccc(NC(=O)Nc4cccc(F)c4)cc3C(=O)N2C)O1,32%

row,SMILES,inhibition
1,CN1C(=O)c2cc(NC(=O)c3cccc(F)c3)ccc2OC[C@H]2O[C@@H](CC(=O)NCc3ccccc3Cl)CC[C@@H]21,0.94%
2,CN(C)C(=O)C[C@H]1C=C[C@@H](NC(=O)c2ccc(F)cc2)[C@@H](CO)O1,-0.406%
3,COCC(=O)N1[C@H](CO)[C@@H](c2ccccc2)[C@H]1CN(C)C(=O)c1ccncc1,-4.1%
4,O=C(CSc1n[nH]c(-c2cccnc2)n1)Nc1ccnc2ccccc12,46% (active)
5,CCCNC(=O)N(C)C[C@H]1Oc2ncc(C#C[C@@H](C)O)cc2C(=O)N([C@@H](C)CO)C[C@@H]1C,-0.359%
6,COCCNC(=O)C[C@H]1C=C[C@@H](NS(=O)(=O)c2ccc(C)cc2)[C@@H](CO)O1,-2.72%
7,C[C@@H](O)C#Cc1ccc2c(c1)O[C@@H](CN(C)Cc1cccnc1)[C@@H](C)CN([C@@H](C)CO)S2(=O)=O,5.8%
8,C[C@@H]1CN([C@@H](C)CO)C(=O)c2cc(NC(=O)CCCN(C)C)ccc2O[C@@H](C)CCCCO[C@H]1CN(C)C(=O)Nc1cccc2ccccc12,-0.656%
9,CO[C@@H]1CN(C)C(=O)c2ccc(NS(=O)(=O)c3ccc(C)cc3)cc2OC[C@@H](C)N(Cc2nccs2)C[C@H]1C,-0.694%
10,C=CCn1c(SCc2c(C(=O)OC)sc(N)c2C(=O)OC)nnc1-c1ccc(Cl)cc1,51.8% (active)
11,COc1c(C=O)c(CCN(C)C(=O)c2ccc(F)cc2)cc2c1OCO2,48.4% (active)
12,C[C@H](CO)N1C[C@H](C)[C@H](CN(C)CC2CCCC2)Oc2ncc(-c3ccc(F)cc3)cc2C1=O,-5.25%
13,CN(C)CC(=O)Nc1ccc2c(c1)[C@H]1C[C@@H](CC(=O)NCc3ccc(Cl)cc3)O[C@@H](CO)[C@H]1O2,0.123%
14,CCN1CCN(c2nc3c(c(=O)[nH]2)CCC3)CC1,-4.22%
15,CO[C@H]1CN(C)C(=O)c2ccc(NC(C)=O)cc2OC[C@@H](C)NC[C@H]1C,-1.23%
16,O=C(C1CCCC1)N1[C@H](CO)[C@@H]2c3ccccc3N(S(=O)(=O)c3ccccc3)C[C@@H]21,6.11%
17,COc1cc(-c2n[nH]c(=S)n2Cc2ccccc2)cc(OC)c1OC,69.8% (active)
18,C[C@H](CO)N1C[C@H](C)[C@H](CN(C)C(=O)Nc2ccc(F)cc2)OCCCC[C@H](C)Oc2ccc(NC(=O)CCC(F)(F)F)cc2C1=O,-0.385%
19,CC(C)(C)[S@@](=O)N1Cc2cc(C(=O)N3CCCCC3)nc(-c3cccc(-c4cccc(C#N)c4)c3)c2[C@H]1CCO,0.956%
20,C[C@@H]1CN([C@@H](C)CO)C(=O)Cc2cc(NC(=O)C3CCCCC3)ccc2O[C@H]1CN(C)C(=O)Nc1ccccc1,0.073%
21,Cc1cc(=O)oc2c(C)c(OC(C)C(=O)NC3CCN(Cc4ccccc4)CC3)ccc12 (stereo unspecified),-3.72%
22,Cc1ccc(Cn2c(C)c3cnn(CC(=O)NCc4ccccn4)c(=O)c3c2C)cc1,8.47%
23,CCC(=O)N1[C@H](C(=O)NCc2ccc(F)cc2)[C@@H](CO)[C@@H]2Cn3c(ccc(C4=CCCCC4)c3=O)[C@@H]21,-2.21%
24,COc1ccc(-c2ccc3c(c2)[C@@H]2[C@@H](CCN2C(=O)Cc2ccccn2)[C@H](CO)N3C)cc1,-0.705%
25,O=C(NCCN1CCCC1)[C@@H]1N[C@@H]2c3ccc(-c4ccccc4)c(=O)n3C[C@@H]2[C@H]1CO,-0.384%

# — PubChem BioAssay AID602481 (Broad Institute, 2012)
